According to PubChem BioAssay (Tox21):
Values joined by “and” are separate entries in the source; they are usually repeats but may differ in a detail not shown here. Equal values may be shown once. Inconclusive results are not listed. A structure can be active in one record and inactive in another. Active and inactive are the calls of the source. Unless noted, the call rests on the fitted dose curve; in most records, active means well fitted curve in the direction sought with a large enough effect in the repeat runs; inconclusive means weak or mixed curves; inactive means no such curve, though single readings can be large; an effect the other way counts as inactive or inconclusive.

What was measured:
[1] = qHTS assay to identify aromatase inhibitors - cell viability counter screen (AID 743084); conditions: MCF-7 aro ERE viability, CellTiter-Fluor, 24 h; series mostly up to 70.3 µM;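 further: cells stimulated with testosterone during compound exposure; nearly all actives have a fitted effect of over 55% in size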
[2] = qHTS assay to identify small molecule that activate the aryl hydrocarbon receptor (AhR) signaling pathway - cell viability counter screen (AID 743086); conditions: HepG2-AhR-luc viability, CellTiter-Fluor, 24 h; series mostly up to 70.3 µM;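 further: HepG2 liver cells carrying the AhR DRE luciferase reporter; nearly all actives have a fitted effect of over 45% in size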
In short: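 HepG2-AhR-luc (HG2L7.5c1) cells, 4000/well, were preincubated 5 h at 37C, exposed to compound in qHTS format for 24 hr at 37C, then given CellTiter-Fluor for 30 min; viability was read as fluorescence in the reporter wells.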

[3] = target: Peroxisome proliferator-activated receptor gamma (Homo sapiens) (UniProt P37231); assay: qHTS assay to identify small molecule agonists of the peroxisome proliferator-activated receptor gamma (PPARg) signaling pathway (AID 743094; active means well fitted activation curve with a large enough effect in the signal ratio in the repeat runs, not every such curve was filed as active; the % refers to the signal ratio); conditions: HEK293H PPARg-UAS-bla, beta-lactamase FRET ratio, 17 h; series mostly up to 57 µM
In short: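 Agonism was assessed in a beta-lactamase reporter system, HEK293H cells with a stably integrated UAS-bla construct under PPARg control; the 17 h treatment at 37C preceded a 1 h room-temperature FRET substrate read.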

[4] = target: Peroxisome proliferator-activated receptor gamma (Homo sapiens) (UniProt P37231); assay: qHTS assay to identify small molecule antagonists of the peroxisome proliferator-activated receptor gamma (PPARg) signaling pathway (AID 743191; calls by dose curve; further: nearly all actives have a fitted effect of over 30% in size); conditions: HEK293H PPARg-UAS-bla, beta-lactamase ratio, antagonist, 17 h; series mostly up to 62.6 µM
In short: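 GeneBLAzer PPARg UAS-bla HEK293H cells carrying a UAS-driven beta-lactamase reporter were plated at 3000 cells/well, preincubated 5 h at 37C, then given compound for 17 h at 37C; LiveBLAzer B/G FRET substrate was read after 1 h at room temperature.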

[5] = qHTS assay for small molecule agonists of the antioxidant response element (ARE) signaling pathway (AID 743202; active means well fitted activation curve with a large enough effect in the signal ratio in the repeat runs, not every such curve was filed as active; the % refers to the signal ratio; further: potency means the concentration at half of the fitted maximal effect); conditions: HepG2 ARE-bla reporter, beta-lactamase FRET, 16 h; series mostly up to 73.3 µM
In short: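 Steps: seed ARE-bla HepG2 cells (2,000/well); incubate 5 h at 37 C; add compounds by pin tool; incubate 16 h at 37 C; add FRET substrate; read fluorescence after 2 h at RT.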

[6] = qHTS assay for small molecule agonists of the antioxidant response element (ARE) signaling pathway - cell viability counter screen (AID 743203; calls by dose curve; further: nearly all actives have a fitted effect of over 55% in size); conditions: ARE-bla HepG2 viability, CellTiter-Glo luminescence, 16 h; series mostly up to 73.3 µM
In short: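 ATP content via CellTiter-Glo luminescence served as the viability measure. Cells: ARE-bla HepG2, 2,000 per well. Exposure: 16 hrs, 37C/5% CO2.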

[7] = qHTS assay for small molecule activators of the heat shock response signaling pathway - cell viability counter screen (AID 743209); conditions: HSE-bla HeLa viability, CellTiter-Glo luminescence, 5 h; series mostly up to 62.6 µM; further: nearly all actives have a fitted effect of over 50% in size
In short: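 Compounds dissolved in DMSO were added to overnight-plated HSE-bla HeLa cells and left 5 h at 37 C. Cell viability was quantified by luminescence using CellTiter-Glo.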

[8] = qHTS assay for small molecule activators of the heat shock response signaling pathway (AID 743210; active means well fitted activation curve with a large enough effect in the signal ratio in the repeat runs, with a control signal flat, not every such curve was filed as active; the % refers to the signal ratio;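 further: HeLa cells with beta-lactamase reporter driven by heat shock elements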); conditions: HeLa HSE-bla reporter, beta-lactamase ratio, 5 h; series mostly up to 62.6 µM
In short: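 Activation of heat shock element-controlled beta-lactamase expression is measured in HeLa cells by LiveBLAzer FRET fluorescence, with compound exposure lasting 5 h at 37 C and substrate loading 2.5 h at room temperature.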

[9] = qHTS assay to identify small molecule antagonists of the peroxisome proliferator-activated receptor delta (PPARd) signaling pathway - cell viability counter screen (AID 743213); conditions: PPARd-bla HEK293H viability, CellTiter-Glo luminescence, 17 h; series mostly up to 62 µM; further: nearly all actives have a fitted effect of over 50% in size
In short: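 PPARd-bla HEK293H cells (3000/well) got compound plus 300 nM L165041 agonist for 17 h at 37 C. Viability in the same wells came from CellTiter-Glo luminescence after 30 min at room temperature.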

[10] = target: Peroxisome proliferator-activated receptor delta (Homo sapiens) (UniProt Q03181); assay: qHTS assay to identify small molecule antagonists of the peroxisome proliferator-activated receptor delta (PPARd) signaling pathway (AID 743215; active means well fitted inhibition curve with a large enough effect in the signal ratio in the repeat runs, not every such curve was filed as active; the % refers to the signal ratio;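 further: cells stimulated with agonist L165041 at 300 nM final during compound exposure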); conditions: HEK293H PPARd-UAS-bla, beta-lactamase FRET ratio, antagonist, 17 h; series mostly up to 62 µM
In short: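 Here, a reporter line (HEK293H, beta-lactamase under a UAS) measures PPARd signaling. Compounds are tested against agonist L165041 at 300 nM final concentration over 17 h at 37 C, with fluorescence read after substrate.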

[11] = target: Bile acid receptor (Homo sapiens) (UniProt Q96RI1); assay: qHTS assay to identify small molecule antagonists of the farnesoid-X-receptor (FXR) signaling pathway (AID 743217; active means well fitted inhibition curve with a large enough effect in the signal ratio in the repeat runs, not every such curve was filed as active; the % refers to the signal ratio); conditions: HEK293T FXR-UAS-bla, beta-lactamase ratio, CDCA-stimulated, 16 h; series mostly up to 62.6 µM
In short: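 Test compounds are pin-transferred onto FXR-bla HEK 293T cells, then chenodeoxycholic acid is added at 50 uM final. After 16 h at 37 °C, LiveBLAzer B/G substrate is applied for 2 h at room temperature and fluorescence read.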

[12] = qHTS assay to identify small molecule agonists of the farnesoid-X-receptor (FXR) signaling pathway - cell viability counter screen (AID 743218); conditions: FXR-bla HEK293T viability, CellTiter-Glo luminescence, 16 h; series mostly up to 62.6 µM; further: nearly all actives have a fitted effect of over 45% in size
In short: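 Quantitative HTS counter screen measuring ATP-based viability via CellTiter-Glo luminescence in HEK 293T cells carrying a UAS-driven beta-lactamase reporter, after 16 h compound exposure at 37 C.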

[13] = target: Bile acid receptor (Homo sapiens) (UniProt Q96RI1); assay: qHTS assay to identify small molecule agonists of the farnesoid-X-receptor (FXR) signaling pathway (AID 743220; active means well fitted activation curve with a large enough effect in the signal ratio in the repeat runs, not every such curve was filed as active; the % refers to the signal ratio); conditions: HEK293T FXR-UAS-bla, beta-lactamase FRET ratio, 16 h; series mostly up to 62.6 µM
In short: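 FXR-UAS-bla HEK 293T cells carrying a UAS-driven beta-lactamase reporter were plated for 5 h at 37C/5% CO2, then exposed to DMSO-dissolved Tox21 10K compounds for 16 h at 37C. A LiveBLAzer B/G FRET substrate was loaded for 2 h at room temperature before fluorescence reading.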

[14] = qHTS assay to identify small molecule antagonists of the farnesoid-X-receptor (FXR) signaling pathway - cell viability counter screen (AID 743221; active means well fitted cell-killing curve with a large enough effect in the repeat runs, not every such curve was filed as active; further: nearly all actives have a fitted effect of over 50% in size); conditions: FXR-bla HEK293T viability, CellTiter-Glo luminescence, 16 h; series mostly up to 62.6 µM
In short: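 Cytotoxicity counter screen run in the FXR-bla reporter wells: HEK 293T cells exposed to compound with 50 uM (final) chenodeoxycholic acid for 16 h, 37 C, then viability measured by CellTiter-Glo luminescence after 30 min, room temperature.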

[15] = target: Vitamin D3 receptor (Homo sapiens) (UniProt P11473); assay: qHTS assay to identify small molecule agonists of the vitamin D receptor (VDR) signaling pathway (AID 743222; calls by dose curve); conditions: HEK293T VDR-UAS-bla, beta-lactamase FRET ratio, 16 h; series mostly up to 63.5 µM
In short: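 Tox21 cell reporter format: VDR-bla line, 16 h compound exposure in 5% CO2 at 37C, then fluorescence intensity after 2 h with LiveBLAzer B/G FRET substrate.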

[16] = target: Vitamin D3 receptor (Homo sapiens) (UniProt P11473); assay: qHTS assay to identify small molecule antagonists of the vitamin D receptor (VDR) signaling pathway (AID 743223; active means well fitted inhibition curve with a large enough effect in the signal ratio in the repeat runs, not every such curve was filed as active; the % refers to the signal ratio); conditions: VDR-UAS-bla HEK293T, beta-lactamase FRET ratio, 16 h; series mostly up to 61 µM
In short: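 Antagonist mode: compound added to VDR-bla cells alongside agonist 1alpha,25-dihydroxyvitamin D3 (3 nM final), incubation 16 h at 37C. Read-out is LiveBLAzer FRET fluorescence, 2 h at room temperature.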

[17] = target: Aryl hydrocarbon receptor (Homo sapiens) (UniProt P35869); assay: qHTS assay to identify small molecule that activate the aryl hydrocarbon receptor (AhR) signaling pathway (AID 743085); conditions: HepG2 AhR-luc (HG2L7.5c1), luciferase, 24 h; series mostly up to 70.3 µM;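 further: HG2L7.5c1 human HepG2 liver cells with stably integrated DRE-driven firefly reporter; nearly all actives have a fitted effect of over 15% in size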
In short: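 Luminescence (ONE-Glo) from a dioxin-responsive-element luciferase reporter in HG2L7.5c1 HepG2 cells after 24 hr compound exposure at 37C; viability measured by CellTiter-Fluor fluorescence beforehand.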

[18] = qHTS assay to identify small molecule antagonists of the peroxisome proliferator-activated receptor gamma (PPARg) signaling pathway - cell viability counter screen (AID 743194); conditions: PPARg-bla HEK293H viability, CellTiter-Glo luminescence, 17 h; Potency: co-treated with 50 nM rosiglitazone unless noted; series mostly up to 62.6 µM; further: nearly all actives have a fitted effect of over 55% in size
In short: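 PPARg-UAS-bla HEK293H cells were plated, rested 5 h at 37 C, then treated with compounds plus rosiglitazone (50 nM final) for 17 h at 37 C; viability was then read by CellTiter-Glo luminescence after 30 min at room temperature.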

[19] = qHTS assay to identify small molecule agonists of the peroxisome proliferator-activated receptor delta (PPARd) signaling pathway - cell viability counter screen (AID 743211); conditions: PPARd-bla HEK293H viability, CellTiter-Glo luminescence, 17 h; series mostly up to 62.6 µM; further: nearly all actives have a fitted effect of over 55% in size
In short: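 Viability was measured as CellTiter-Glo luminescence (30 min, room temperature) in the same wells as the beta-lactamase readout. GeneBLAzer PPARd UAS-bla HEK293H cells received compound after 5 h plating and were incubated 17 h at 37 C.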

[20] = target: Peroxisome proliferator-activated receptor delta (Homo sapiens) (UniProt Q03181); assay: qHTS assay to identify small molecule agonists of the peroxisome proliferator-activated receptor delta (PPARd) signaling pathway (AID 743212; calls by dose curve); conditions: HEK293H PPARd-UAS-bla, beta-lactamase FRET ratio, 17 h; series mostly up to 62.6 µM
In short: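 Cells expressing a UAS-driven beta-lactamase reporter (PPARd-bla HEK293H) were given test compounds after a 5 h settle and kept at 37 C. Reporter activity was then measured as FRET fluorescence using LiveBLAzer B/G substrate.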

Measured: Potency

Chain of Peroxisome proliferator-activated receptor delta (Homo sapiens) (Q03181 whole entry, looked up): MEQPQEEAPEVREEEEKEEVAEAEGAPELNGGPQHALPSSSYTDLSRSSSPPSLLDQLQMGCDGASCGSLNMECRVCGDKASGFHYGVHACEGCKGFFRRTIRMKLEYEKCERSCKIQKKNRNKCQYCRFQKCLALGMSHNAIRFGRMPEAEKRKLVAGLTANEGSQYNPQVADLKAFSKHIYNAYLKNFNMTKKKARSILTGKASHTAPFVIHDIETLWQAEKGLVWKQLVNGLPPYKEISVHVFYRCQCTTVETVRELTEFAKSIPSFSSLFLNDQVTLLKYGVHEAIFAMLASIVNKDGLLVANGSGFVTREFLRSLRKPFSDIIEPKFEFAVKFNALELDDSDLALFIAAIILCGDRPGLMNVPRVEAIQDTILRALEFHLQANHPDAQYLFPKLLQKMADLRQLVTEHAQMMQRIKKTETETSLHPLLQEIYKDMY
Chain of Vitamin D3 receptor (Homo sapiens) (P11473 whole entry, looked up): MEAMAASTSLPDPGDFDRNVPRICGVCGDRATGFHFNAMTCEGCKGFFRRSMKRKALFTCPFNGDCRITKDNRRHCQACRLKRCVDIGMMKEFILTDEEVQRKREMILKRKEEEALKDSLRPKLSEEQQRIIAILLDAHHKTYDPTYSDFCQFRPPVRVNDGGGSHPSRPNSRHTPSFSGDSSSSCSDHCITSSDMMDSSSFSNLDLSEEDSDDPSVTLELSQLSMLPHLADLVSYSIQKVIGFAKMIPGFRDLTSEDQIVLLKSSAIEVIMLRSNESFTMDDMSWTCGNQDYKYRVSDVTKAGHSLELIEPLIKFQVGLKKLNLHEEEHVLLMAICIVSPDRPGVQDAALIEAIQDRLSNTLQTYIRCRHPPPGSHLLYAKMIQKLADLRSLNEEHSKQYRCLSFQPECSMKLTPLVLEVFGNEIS
Chain of Peroxisome proliferator-activated receptor gamma (Homo sapiens) (P37231 whole entry, looked up): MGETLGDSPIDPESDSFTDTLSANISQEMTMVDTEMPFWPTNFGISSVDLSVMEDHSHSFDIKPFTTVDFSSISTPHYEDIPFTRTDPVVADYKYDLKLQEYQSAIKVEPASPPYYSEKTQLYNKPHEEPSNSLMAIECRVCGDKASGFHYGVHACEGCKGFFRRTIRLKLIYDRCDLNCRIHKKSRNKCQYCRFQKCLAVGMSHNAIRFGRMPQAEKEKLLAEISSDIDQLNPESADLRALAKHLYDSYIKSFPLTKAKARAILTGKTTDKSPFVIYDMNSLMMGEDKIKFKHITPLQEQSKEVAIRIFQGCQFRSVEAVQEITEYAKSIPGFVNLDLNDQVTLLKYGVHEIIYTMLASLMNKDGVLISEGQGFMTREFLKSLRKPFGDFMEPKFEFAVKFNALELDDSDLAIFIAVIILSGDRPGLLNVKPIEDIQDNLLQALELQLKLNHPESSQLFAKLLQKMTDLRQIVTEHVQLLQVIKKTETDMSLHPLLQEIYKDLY
Chain of Aryl hydrocarbon receptor (Homo sapiens) (P35869 whole entry, looked up): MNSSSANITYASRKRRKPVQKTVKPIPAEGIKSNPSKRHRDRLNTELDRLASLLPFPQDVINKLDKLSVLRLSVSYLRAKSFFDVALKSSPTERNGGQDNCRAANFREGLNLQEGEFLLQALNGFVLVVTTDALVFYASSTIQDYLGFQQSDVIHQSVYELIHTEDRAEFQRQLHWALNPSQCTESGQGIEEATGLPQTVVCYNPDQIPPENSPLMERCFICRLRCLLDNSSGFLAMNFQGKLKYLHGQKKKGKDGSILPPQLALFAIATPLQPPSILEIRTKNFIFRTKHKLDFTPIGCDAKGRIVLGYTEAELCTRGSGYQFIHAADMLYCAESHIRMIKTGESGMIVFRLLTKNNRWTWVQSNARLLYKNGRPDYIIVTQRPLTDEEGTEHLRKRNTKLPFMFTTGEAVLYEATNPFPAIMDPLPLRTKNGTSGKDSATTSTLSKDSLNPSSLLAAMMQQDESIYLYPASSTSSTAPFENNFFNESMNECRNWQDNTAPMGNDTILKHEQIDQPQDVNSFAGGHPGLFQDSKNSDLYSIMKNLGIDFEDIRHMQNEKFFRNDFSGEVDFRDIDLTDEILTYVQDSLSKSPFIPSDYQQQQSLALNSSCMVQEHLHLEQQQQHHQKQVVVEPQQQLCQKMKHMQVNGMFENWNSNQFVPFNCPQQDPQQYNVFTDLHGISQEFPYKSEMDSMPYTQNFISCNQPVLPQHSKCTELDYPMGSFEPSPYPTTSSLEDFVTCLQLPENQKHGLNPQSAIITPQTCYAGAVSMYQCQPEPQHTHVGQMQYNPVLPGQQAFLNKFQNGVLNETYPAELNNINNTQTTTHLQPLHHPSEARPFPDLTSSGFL
Chain of Bile acid receptor (Homo sapiens) (Q96RI1 whole entry, looked up): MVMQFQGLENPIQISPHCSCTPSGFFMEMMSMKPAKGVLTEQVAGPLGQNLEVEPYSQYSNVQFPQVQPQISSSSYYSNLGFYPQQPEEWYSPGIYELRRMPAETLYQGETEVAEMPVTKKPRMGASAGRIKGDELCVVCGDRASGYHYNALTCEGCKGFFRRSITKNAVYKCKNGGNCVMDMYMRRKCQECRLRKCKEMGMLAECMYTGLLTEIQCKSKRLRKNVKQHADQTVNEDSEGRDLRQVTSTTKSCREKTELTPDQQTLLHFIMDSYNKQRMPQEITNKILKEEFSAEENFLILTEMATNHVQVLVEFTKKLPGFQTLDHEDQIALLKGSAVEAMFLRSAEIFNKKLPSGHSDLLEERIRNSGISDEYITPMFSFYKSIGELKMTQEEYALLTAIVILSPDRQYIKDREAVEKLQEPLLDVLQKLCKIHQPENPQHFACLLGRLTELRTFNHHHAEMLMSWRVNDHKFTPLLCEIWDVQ

Oc1ccc(Cc2ccccc2O)cc1
active: [5] 30.6 µM
not listed: [17] | [18] | [19] | [20]
inactive: all other assays above

CC(C)(CO)CO
not listed: [3] | [4] | [7] | [11] | [13] | [15] | [16]
inactive: all other assays above

N[C@@H](Cc1cc(I)c(Oc2ccc(O)c(I)c2)c(I)c1)C(=O)O
inactive and 12.7 µM (active): [5]
not listed: [4] | [7] | [11] | [13] | [17] | [20]
inactive: all other assays above

CC(=O)c1nccs1
not listed: [11] | [13] | [17] | [20]
inactive: all other assays above

C[n+]1ccn(CCO)c1
not listed: [2] | [7] | [8] | [10] | [11] | [13] | [20]
inactive: all other assays above

Cc1cccc(C)c1[N+](=O)[O-]
not listed: [7] | [11] | [13] | [17]
inactive: all other assays above

CC(=O)OC[C@H]1O[C@@](COC(C)=O)(O[C@H]2O[C@H](COC(C)=O)[C@@H](OC(C)=O)[C@H](OC(C)=O)[C@H]2OC(C)=O)[C@@H](OC(C)=O)[C@@H]1OC(C)=O
not listed: [3] | [4] | [11] | [13] | [17] | [20]
inactive: all other assays above

CN1Cc2c(N)cccc2C(c2ccccc2)C1 (stereo not drawn)
inactive: [17]
